# High-throughput results (PubChem BioAssay)
# G9a block = qHTS Assay for Inhibitors of Histone Lysine Methyltransferase G9a | Histone-lysine N-methyltransferase EHMT2 (Homo sapiens), Q96KQ7 | G9a H3K9 monomethylation, AlphaScreen, 2 h | Potency, µM (top dose mostly 102 µM), for the others: at the top dose activity, negative = inhibition, actives largely listed as inhibitors | 350,000 tested, 8.8% active; also: % is scaled to controls: 0 for no effect and ±100 for the full control effect; nearly all actives have a fitted effect of over 75% in size
#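 Methyltransferase reactions run at room temperature for 2 h (20 nM enzyme, 500 nM biotin-H3K9 peptide, 20 uM SAM) after a 15 min compound preincubation; product detected by AlphaScreen beads and anti-H3K9me1 antibody.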
# HP1b chromo inh = HTS for Inhibitors of HP1-beta Chromodomain Interactions with Methylated Histone Tails; AID 540317, 2011; Chromobox protein homolog 1 (Homo sapiens), P83916; Potency, µM (doses to about 114 µM), inactives show at the top dose activity change, negative = inhibition, actives largely listed as inhibitors; AlphaScreen HP1-beta / biotin-H3K9me3 peptide binding; 390,000 tested, 0.56% active; also: nearly all actives have a fitted effect of over 70% in size
#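 HP1-beta protein (50 nM final) preincubated 30 min at room temperature with biotinylated H3(1-18)K9me3 peptide (50 nM) in PBS pH 7.4, 0.01% Tween-20, then compound added for 30 min. AlphaScreen streptavidin donor/nickel chelate acceptor beads (10 ug/mL final), 30 min dark, luminescence read.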
# L3MBTL1 inh = qHTS Assay for the Inhibitors of L3MBTL1; Potency, µM (series often up to 57.1 µM), for inactives: at the highest dose activity, negative = inhibition, actives largely listed as inhibitors; 230,000 tested, 0.66% active; AlphaScreen L3MBTL1–H3K9me1 peptide binding; Lethal(3)malignant brain tumor-like protein 1 (Homo sapiens), Q9Y468; AID 485360, 2010; also: % is scaled to controls: 0 for no effect and ±100 for the full control effect; nearly all actives have a fitted effect of over 60% in size
#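 AlphaScreen proximity signal between nickel-chelate acceptor and streptavidin donor beads (final 10 ug/mL) reports binding of 50 nM L3MBTL1 to 75 nM biotin-H3 K9me1 peptide; complex incubated with compounds 30 min at room temperature; cefsulodin titration as control.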
# JMJD2A Tudor = qHTS Assay for Inhibitors of JMJD2A-Tudor Domain. Lysine-specific demethylase 4A (Homo sapiens), O75164. AlphaScreen JMJD2A-Tudor / H3K4me3 peptide binding. Potency, µM (titrated, usually from 114 µM), for the others: at the top dose activity change, negative = inhibition, usual class: inhibitors. 390,000 tested, 4.4% active; also: % is scaled to controls: 0 for no effect and ±100 for the full control effect; nearly all actives have a fitted effect of over 50% in size
# Target sequence (O75164 whole entry, looked up, the tested form may be a part): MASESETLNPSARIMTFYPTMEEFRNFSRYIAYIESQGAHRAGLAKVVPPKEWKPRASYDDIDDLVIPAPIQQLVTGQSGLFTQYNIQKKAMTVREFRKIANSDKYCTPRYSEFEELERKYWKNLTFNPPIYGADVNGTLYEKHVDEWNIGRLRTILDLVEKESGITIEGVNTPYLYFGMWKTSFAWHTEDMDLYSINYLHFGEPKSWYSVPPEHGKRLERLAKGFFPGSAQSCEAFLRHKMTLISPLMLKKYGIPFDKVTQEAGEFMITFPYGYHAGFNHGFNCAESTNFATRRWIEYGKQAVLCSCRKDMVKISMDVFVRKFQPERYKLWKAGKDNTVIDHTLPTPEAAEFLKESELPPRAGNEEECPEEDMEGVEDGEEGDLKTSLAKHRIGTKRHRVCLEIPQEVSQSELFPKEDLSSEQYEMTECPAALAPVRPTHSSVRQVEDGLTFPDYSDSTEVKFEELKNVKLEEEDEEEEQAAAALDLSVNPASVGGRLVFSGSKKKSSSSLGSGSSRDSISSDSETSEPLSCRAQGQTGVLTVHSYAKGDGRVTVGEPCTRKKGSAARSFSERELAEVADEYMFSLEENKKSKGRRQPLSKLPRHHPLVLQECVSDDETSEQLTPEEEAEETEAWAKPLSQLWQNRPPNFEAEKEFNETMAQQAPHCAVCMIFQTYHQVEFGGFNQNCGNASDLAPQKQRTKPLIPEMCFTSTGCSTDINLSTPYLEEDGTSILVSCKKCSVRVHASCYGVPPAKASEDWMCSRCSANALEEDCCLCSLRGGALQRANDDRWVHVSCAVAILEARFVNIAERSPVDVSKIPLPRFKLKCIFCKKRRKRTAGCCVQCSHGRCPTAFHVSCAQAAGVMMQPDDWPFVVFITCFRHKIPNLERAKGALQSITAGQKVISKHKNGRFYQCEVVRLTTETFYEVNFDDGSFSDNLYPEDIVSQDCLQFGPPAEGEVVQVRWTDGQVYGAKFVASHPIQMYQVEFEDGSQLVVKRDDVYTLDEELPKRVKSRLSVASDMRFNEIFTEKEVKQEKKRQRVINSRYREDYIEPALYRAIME
# BAZ2B inh = qHTS Assay for Inhibitors of BAZ2B | 360,000 tested, 4.4% active | AlphaScreen BAZ2B-H3K14Ac peptide displacement | Bromodomain adjacent to zinc finger domain protein 2B (Homo sapiens), Q9UIF8 | Potency, µM (titrated, usually from 114 µM), inactives show at the highest dose activity change, negative = inhibition, hits mostly inhibitors; also: % is scaled to controls: 0 for no effect and ±100 for the full control effect; nearly all actives have a fitted effect of over 60% in size
#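 BAZ2B (50 nM) with biotin-H3(5-23)K14Ac peptide (50 nM) in PBS pH 7.4, 0.01% Tween-20, preformed 30 min, then compound 30 min at room temperature; top concentration 110uM. AlphaScreen streptavidin donor/nickel chelate acceptor beads (10 ug/mL final), 20 min dark, signal read.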
# Starred values were filed as active, the others as inactive; ? = inconclusive; · = no result given; [ ] = dose if it differs, or a comment. Compounds with a hit are over-represented: about 11% of the library has one in this group of screens. Calls follow the shape of the dose curve; as a rule, active = well fitted inhibition curve with a large enough effect; inconclusive = small, poorly fitted or top-dose-only effect; inactive = no such curve, though single readings can be large or run the other way. Potency is read from the fitted curve at half-maximal effect.
SMILES,G9a block,HP1b chromo inh,L3MBTL1 inh,JMJD2A Tudor,BAZ2B inh
CCN(CC)CCOC(=O)c1ccc(NC(=O)Cn2ncc3c2-c2cc(C)ccc2OC3)cc1,8%[59 µM],14%,·,-16%,-24%
COc1cc(C(=O)OCC(=O)Nc2ccc(N3CCOCC3)cc2)ccc1OCC(C)C,6.3µM*,24%,6%,13%,1%
Cn1cc(Br)c(C(=O)NC(=S)N2CCN(c3ccccn3)CC2)n1,40µM*,17%,0%,-10%,?
N#CC1=C(N)SC(N)=C(C#N)C1c1c(Cl)cccc1Cl,11µM*,-9%,9%,?,?
COc1cccc(OCC(O)CO)c1 (stereo unspecified),3%[12.7 µM],29%,·,6%,2%
CCc1ccc(Nc2nc3ccccc3nc2NS(=O)(=O)c2ccccc2)cc1,35%[59 µM],56%,·,1%,3%
O=C(CN1CCCCCCC1)N/N=C/c1ccc(F)c(F)c1,?,-37%,8%,3.2µM*,-37%
COc1ccccc1C1C(C(=O)c2ccc(C)o2)=C(O)C(=O)N1c1cc(C)on1 (stereo unspecified),89µM*,22%,·,-10%,?
Cc1ccc(S(=O)(=O)c2nc(-c3ccccc3)oc2N2CCCC2)cc1,1.3µM*,?,-3%,28µM*,?
Cc1ccc(S(=O)(=O)Nc2ccc(S(=O)(=O)Nc3cc(C)nc(C)n3)cc2)cc1,10µM*,41%,4%,1%,?
Cc1cc(C)cc(Nc2ncc3c(n2)CC(c2ccco2)CC3=O)c1 (stereo unspecified),?,?,-8%,89µM*,-31%
CCOC(=O)N1CCc2c(sc3c2c(=O)n(CCc2ccccc2)c(=O)n3Cc2cc(C)ccc2C)C1,?,36%,·,-16%,?
CC(C)c1ccc(S(=O)(=O)/N=C2/C=CC(=O)c3ccccc32)cc1,11µM*,·,·,·,7.9µM*
Cc1nnc(NC(=O)CN2C(=O)c3ccccc3S2(=O)=O)s1,50µM*,22%,·,-28%,-2%
COc1cc(NC(=O)c2cc3cc4ccc(OC)c(Cl)c4nc3s2)cc(OC)c1,0%[59 µM],28%[57 µM],·,-2%,-1%
CCN(c1ccccc1)c1cc2ccccc2c(=O)[nH]1,?,-7%[57 µM],·,18µM*,-21%
COc1ccc(/C=C(/C(=O)c2cccs2)N2C=CC=CC2=C(C#N)C#N)cc1,8.9µM*,-12%,0%,?,-34%
CCc1ccc(S(=O)(=O)Nc2ccc3[nH]c(=O)sc3c2)cc1,-35%[59 µM],20%[57 µM],·,-15%,-4%
S=C(Nc1ccc(Cl)cc1)N1CCN(C2CCCCC2)CC1,18%[2.33 µM],16%,8%,-23%,3%
CCN(c1ccccc1)S(=O)(=O)c1ccc(NC(=O)c2nc(S(C)(=O)=O)ncc2Cl)cc1,32µM*,4%,·,?,-33%
O=S(=O)(NCc1ccc(Cl)cc1)c1ccc(Cl)nc1,71%[59 µM],37%,7%,14%,-31%
COc1cccc(NC(=O)Cn2c(=O)n(Cc3ccco3)c(=O)c3cc(OC)c(OC)cc32)c1,6%[59 µM],40%,·,-9%,-5%
Cc1cccc(CNC(=O)c2ccc(N3Cc4ccccc4Oc4ncccc43)s2)c1,-5%[59 µM],31%,·,9%,5%
CCN(CC)CCN1C(=O)c2oc3ccccc3c(=O)c2C1c1cccc(Br)c1 (stereo unspecified),50µM*,5%,-7%,-18%,-31%
Nc1nc2ncc(C(=O)c3cc(F)ccc3O)cc2s1,·,29%,8%,3%,-12%
SMILES,G9a block,HP1b chromo inh,L3MBTL1 inh,JMJD2A Tudor,BAZ2B inh
COc1ccc(CCNCC(=O)Nc2ccc(C)c(S(=O)(=O)N(C)C)c2)cc1OC,22µM*,-20%,-12%,?,22µM*
CCn1cc(C(=O)NCc2ccccc2)c(=O)c2cc(S(=O)(=O)N3CCCCCC3)ccc21,0%[59 µM],34%,·,-12%,·
Nc1cc(C(=O)O)ccc1N1CCCCC1,?,-21%,?,?,?
COc1ccc(-c2c(C#N)c(C)nc3c2C(=O)c2ccccc2-3)cc1,16%[0.501 µM],73%,43%,-23%,19%
CC(NC(=O)Nc1ccc(Cl)c(Cl)c1)C(c1ccccc1)N1CCOCC1 (stereo unspecified),0%,41%,?,-6%,-1%
Nc1ccc2c(c1)Cc1cc(Cl)c(Cl)cc1-2,·,-13%,·,-31%,·
COc1cccc2c1cc1c(=O)n(CC(=O)NCc3ccco3)nc(C)n12,-26%[59 µM],18%,·,-5%,-1%
CCCCNC(=O)c1ccc2c(=O)n(CCCOCC)c(=S)[nH]c2c1,-40%,20%,4%,1%,6%
NC(=S)NNc1ccc(Cl)c(Cl)c1,13µM*,-13%,·,?,?
Cn1cccc1C(NC(=O)c1ccccc1)C(Cl)(Cl)Cl (stereo unspecified),45µM*,1%,·,-26%,?
Cc1ccc(F)cc1NCC(=O)Nc1ccc(Cl)cc1F,25%,23%,9%,-2%,-2%
O=C(O)CC(C(=O)O)N1C(=O)/C(=C/C=C/c2ccco2)SC1=S (stereo unspecified),-186%[59 µM],3.5µM*,1.1µM*,3.5µM*,5µM*
O=C(CN1CCN(c2ccc(F)cc2)CC1)c1ccc(O)cc1O,79µM*,4%[57 µM],·,-24%,?
COc1ccc(N2CCN(S(=O)(=O)CCNC(=O)COc3ccccc3F)CC2)cc1,?,9%[57 µM],·,-18%,-6%
CCOc1ccc(NC(=O)CN2CCSc3ccc(S(=O)(=O)N4CCCC4)cc32)cc1,-29%[59 µM],4%[57 µM],·,-27%,-24%
O=C(COC(=O)Cc1ccc(S(=O)(=O)N2CCOCC2)s1)NCc1ccccc1,?,24%,-2%,-10%,-7%
CCS(=O)(=O)Nc1cc(-c2nc3cccnc3s2)ccc1C,50µM*,23%,-3%,1%,9%
O=C(c1ccc(F)cc1)c1cnc(Nc2ccccc2)s1,-23%,37%,·,-13%,-17%
Cc1cccc(NC(=O)CSCC(=O)N(CCC(C)C)c2c(N)n(Cc3ccccc3)c(=O)[nH]c2=O)c1,40µM*,17%,6%,-5%,-15%
Cc1ccccc1N(CC(=O)N/N=C/c1ccc(N(C)C)cc1)C(=O)c1ccccc1,?,?,·,20µM*,56µM*
C=CCSc1nc2c(c(=O)[nH]c(=O)n2C)n1Cc1ccc(C)cc1,14µM*,-6%,-10%,-19%,1%
OCCN1CCN(CC/C=C2/c3ccccc3Sc3ccc(Cl)cc32)CC1,16µM*,-12%,-2%,?,?
Fc1ccc(/C=N/n2cnn(Cc3ccccc3Cl)c2=S)cc1,20µM*,-5%,9%,27%,26%
CCN(CC)CCCNC(=O)c1nn(C)c2c1CSc1ccccc1-2,-47%[59 µM],40%,·,2%,3%
COc1ccccc1C(=O)NNC(=S)NC(=O)c1cc(OC)c(OC)c(OC)c1,13µM*,32%,9%,-30%,-4%
